Test results as given in PubChem BioAssay (NCI).
About 83,000 compounds went through this panel and 20% of them were active in at least one assay; those are over-represented in the sample as a whole.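 For each line, cells grew in 96-well plates with the test compound present at a single concentration for 48 hours.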 The source made the active and inactive calls. The calls were made as follows: active = growth percent below 10; inactive = the rest.

What was measured:
Assay in all cases: NCI-60 one-dose screen, 48 h (100 = growth as untreated, 0 = no growth, -100 = all killed)
Details in all cases: 10 µM unless noted
[1] = tested on: SR leukemia
[2] = tested on: RPMI-8226 leukemia
[3] = tested on: OVCAR-8 ovarian
[4] = tested on: OVCAR-5 ovarian
[5] = tested on: OVCAR-4 ovarian
[6] = tested on: SK-OV-3 ovarian
[7] = tested on: IGROV1 ovarian
[8] = tested on: OVCAR-3 ovarian
[9] = tested on: HS 578T breast
[10] = tested on: NCI/ADR-RES ovarian
[11] = tested on: T-47D breast
[12] = tested on: BT-549 breast
[13] = tested on: MDA-MB-435 melanoma
[14] = tested on: MCF7 breast
[15] = tested on: HCT-116 colon
[16] = tested on: HCC-2998 colon
[17] = tested on: KM12 colon
[18] = tested on: SW-620 colon

Measured: growth

CCN(CC)CCCNc1nccc2ccc(Cl)cc12
inactive: [1] 94.3% | [2] 101% | [3] 94.8% | [4] 92% | [5] 108% | [6] 100% | [7] 118% | [8] 105% | [9] 109% | [10] 105% | [11] 106% | [12] 92.8% | [13] 103% | [14] 94% | [15] 84.9% | [16] 106% | [17] 111%

N[C@H]1CN(C(=O)c2cc3cc(Br)c(F)c(F)c3[nH]2)C[C@@H]1O
inactive: [1] 108% | [2] 98% | [3] 100% | [4] 94.3% | [5] 110% | [6] 100% | [7] 84.6% | [8] 102% | [9] 98.9% | [10] 100% | [11] 91.3% | [12] 89.5% | [13] 99.2% | [14] 89.3% | [15] 93.6% | [16] 93.3% | [17] 104%

N#Cc1c(-c2ccccc2)nc(SCC(=O)N2CCN(c3ccccc3)CC2)[nH]c1=O
inactive: [1] 90.6% | [2] 95.7% | [3] 97.9% | [4] 98.5% | [5] 115% | [6] 101% | [7] 112% | [8] 111% | [9] 106% | [10] 101% | [11] 99.4% | [12] 91.2% | [13] 108% | [18] 111% | [15] 92.5% | [16] 103% | [17] 106%

O=C1NN(C(=O)c2ccc(Cl)cc2)C(c2ccccc2)=N/C1=C\c1cn(-c2ccccc2)nc1-c1ccccc1
inactive: [1] 90% | [2] 117% | [3] 94.1% | [4] 93.4% | [5] 96.8% | [6] 102% | [7] 95.1% | [8] 112% | [9] 94.8% | [10] 92.9% | [11] 90.4% | [12] 101% | [13] 71.4% | [18] 101% | [14] 91.3% | [16] 101% | [17] 98.6%

CCN(CC)c1ccc(/C=C2\Oc3ccc(O)c(I)c3C2=O)cc1
active: [1] 2.38%
inactive: [2] 32.3% | [3] 61.7% | [4] 95.1% | [5] 81.5% | [6] 79.5% | [7] 40.4% | [8] 19.1% | [9] 75.4% | [10] 37.9% | [11] 55.1% | [12] 54.4% | [13] 16.7% | [18] 43.2% | [15] 33.9% | [16] 97.2% | [17] 43.3%

Cc1ccc(N2CCN(C(C)C(N)=O)CC2)cc1 (configuration not stated)
inactive: [1] 154% | [2] 96.8% | [3] 106% | [4] 99% | [5] 104% | [6] 114% | [7] 112% | [8] 106% | [9] 117% | [10] 106% | [11] 102% | [12] 88.9% | [13] 114% | [14] 106% | [15] 98.3% | [16] 102%

COc1ccc(/C(C#N)=C/c2cc(OC)c(OC)c(OC)c2)cc1
active: [13] -48.8%
inactive: [1] 11.8% | [2] 31.2% | [3] 57.4% | [4] 65.6% | [5] 87.8% | [6] 47.6% | [7] 44.9% | [8] 36.1% | [9] 91.4% | [10] 20.7% | [11] 44.1% | [12] 40.7% | [18] 26.3% | [16] 72% | [17] 29.3%

CCOC(=O)c1ccc2c(c1)nc(-c1ccc(OCc3ccccc3)c(OC)c1)n2-c1cc(C(C)(C)C)[nH]n1
inactive: [1] 68.9% | [2] 68.8% | [3] 99.7% | [4] 88.9% | [5] 76.4% | [6] 91.2% | [7] 83% | [8] 81.8% | [9] 82.2% | [10] 89.1% | [11] 65.5% | [12] 98.6% | [13] 85% | [14] 63.1% | [15] 62.8% | [16] 91% | [17] 69.3%

Cc1nn(-c2ccc(Cl)cc2)c2ncnc(N/N=C/c3cccc([N+](=O)[O-])c3)c12
inactive: [1] 51.3% | [2] 66.3% | [3] 99.7% | [4] 106% | [5] 94.5% | [6] 104% | [7] 94.7% | [9] 99.3% | [10] 105% | [11] 101% | [12] 106% | [13] 97.1% | [14] 103% | [15] 104% | [16] 94.8% | [17] 66.5%
active: [8] 8.17%

O=C(Nc1ccncc1)C(=O)c1cn(S(=O)(=O)c2ccc(Cl)cc2)c2ccccc12
active: [8] -22.3% | [10] -4.89% | [13] 0.272%
inactive: [1] 28.3% | [2] 31.4% | [3] 42.5% | [4] 64.7% | [5] 49% | [6] 91.7% | [7] 39.7% | [9] 13.5% | [11] 41.2% | [12] 39.2% | [18] 10.4% | [14] 16.8% | [16] 54.7% | [17] 19.8%

O=[N+]([O-])c1cccc(-c2nc3sccn3c2-c2ccnc(NCCCNS(=O)(=O)c3ccc(C(F)(F)F)cc3)n2)c1
inactive: [1] 37.5% | [3] 22.3% | [4] 90.6% | [5] 15.2% | [6] 71.9% | [7] 25.6% | [8] 28.7% | [9] 63.3% | [12] 30.3% | [13] 18.4% | [18] 66.6% | [15] 30.5% | [16] 52.9% | [17] 23.9%
active: [2] -4.61% | [10] 8.78% | [11] -1.61%

Cc1cc(C2=NNC(=O)Cc3cc4c(cc32)OCCO4)cc(C)c1N
inactive: [1] 27.5% | [2] 52.8% | [3] 54.8% | [4] 75.8% | [5] 56.8% | [6] 20.2% | [7] 44.7% | [9] 24.9% | [11] 46.1% | [12] 30.7% | [18] 26.5% | [14] 16.7% | [16] 48.8% | [17] 24%
active: [8] -28.5% | [10] -4.6% | [13] -12.6%

Cc1nn(-c2ccc([N+](=O)[O-])cc2)c2ncnc(NCCc3ccccc3)c12
inactive: [1] 62.3% | [2] 96.9% | [3] 98.4% | [4] 101% | [5] 109% | [6] 101% | [7] 99.2% | [8] 112% | [9] 101% | [10] 102% | [11] 93% | [12] 114% | [13] 94.9% | [18] 99.4% | [14] 93.1% | [16] 101% | [17] 96.1%

Cc1ccc(S(=O)(=O)C2=C3C(=C(c4ccccc4)c4ccccc43)CN(S(=O)(=O)c3ccc(C)cc3)C2)cc1
inactive: [3] 21.8% | [4] 93.7% | [5] 70.3% | [6] 92.6% | [7] 54% | [8] 56.9% | [9] 62.4% | [10] 27.8% | [11] 12% | [13] 74.2% | [14] 37.6% | [16] 88.9% | [17] 64.1%
active: [1] 3.89% | [2] -21.7% | [12] -1.45% | [15] 8.4%

COc1cc(NC(N)=NCCC(C)(C)c2ccc(C(F)(F)F)cc2)ncc1C#N
active: [1] -49% | [2] -48.7% | [11] -2.85% | [18] -0.0248% | [15] -75.7% | [16] -77.8%
inactive: [3] 24.4% | [4] 47.2% | [5] 18.9% | [6] 56.8% | [7] 24.1% | [8] 24% | [9] 63% | [10] 24.3% | [12] 53.9% | [13] 17% | [17] 15.4%

O=C(Oc1ccccc1[N+](=O)[O-])C1CCCN1C(=O)OCc1ccccc1 (configuration not stated)
inactive: [1] 82.4% | [2] 97.3% | [3] 97.5% | [4] 109% | [5] 103% | [6] 108% | [7] 109% | [8] 110% | [9] 112% | [10] 92.7% | [11] 110% | [12] 89.6% | [13] 104% | [14] 95.6% | [15] 87% | [16] 101% | [17] 107%

COc1ccc(-c2nc(/C=N/Nc3cc(C)nc4ccc(Cl)cc34)c(C)o2)cc1
active: [1] -5.37% | [2] -50.8% | [3] -82% | [4] -93.3% | [5] -95.3% | [7] -78.8% | [8] -96.9% | [9] -29.3% | [10] -74.7% | [11] -38% | [12] -34.9% | [13] -97.1% | [18] -88.6% | [15] -86% | [16] -48.3% | [17] -87%
inactive: [6] 92.5%
